Experimental findings from PubChem BioAssay (Tox21) are described below.

Molecules are shown by their SMILES. Where “and” joins values, the source holds several entries; their conditions need not be identical. Equal entries are not always repeated. Results filed as inconclusive are left out. A structure can be active in one record and inactive in another. Calls of active or inactive are those of the source. Unless noted, calls follow the shape of the dose curve; as a rule, active = well fitted curve in the direction sought with a large enough effect in the repeat runs; inconclusive = weak or mixed curves; inactive = no such curve, though single readings can be large; an effect the other way counts as inactive or inconclusive.

The nature of assay [1]: qHTS assay to identify small molecule agonists of the hypoxia (HIF-1) signaling pathway (AID 1224846; active = well fitted activation curve with a large enough effect in the signal ratio in the repeat runs, not every such curve was filed as active; the % refers to the signal ratio). The essentials: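 In ME-180 cells bearing an HRE-bla construct, 17 h treatment with DMSO-dissolved compounds at 37C was followed by CCF4-AM loading to quantify reporter induction.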
For orientation: In qHTS, concentration-response curves come from the screen itself.

Assay [2] in a line: qHTS assay to identify small molecule agonists of H2AX - cell viability counter screen (AID 1224847; calls by dose curve; also: top concentration of the series differs between compounds; nearly all actives have a fitted effect of over 30% in size). The essentials: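 We seed wild-type CHO-K1 cells overnight, treat them for 3 hr at 37C with compounds in 15-concentration series, and quantify remaining viability by CellTiter-Glo luminescence.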
Assay [3] is described as follows: qHTS RealTime-Glo MT Cell Viability Assay in HEK293 cells - 32 hour (AID 1224868). Also: nearly all actives have a fitted effect of over 50% in size. Also: potency is read from the fitted curve at half-maximal effect. As to activity change, negative = cytotoxic: top concentration of the series differs between compounds. The essentials:
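Quantitative high-throughput screen of the Tox21 10K library in HEK293: cells and RealTime-Glo reagents plated together, compound added at 5 h, luminescence monitored through 40 h at 37 C.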

Assay [4] is described as follows: qHTS RealTime-Glo MT Cell Viability Assay in HepG2 cells - 40 hour (AID 1224870). Also: nearly all actives have a fitted effect of over 50% in size. Also: potency is read from the fitted curve at half-maximal effect. In short, it runs like this: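 HepG2 cells (600/well) mixed with RealTime-Glo MT reagent, settled 5 h at 37 C/5% CO2 before compound addition. Nonlytic NanoLuc luminescence from viable-cell prosubstrate reduction read repeatedly during 40 h treatment at 37 C.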
Assay [5] can be described thus: A CellTox Green Cytotoxicity Assay to monitor cytotoxicity in HEK293 cells - 40 hour (AID 1224871). Also: nearly all actives have a fitted effect of over 45% in size. Also: potency is read from the fitted curve at half-maximal effect. The essentials:
(§1)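 Homogeneous no-lysis format: HEK293 cell suspension mixed with CellTox Green reagent, seeded, incubated 5 h at 37 C/5% CO2, then dosed by pintool with compound in DMSO.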

Assay [6] in a line: qHTS RealTime-Glo MT Cell Viability Assay in HepG2 cells - 24 hour (AID 1224867). Also: nearly all actives have a fitted effect of over 50% in size. Also: potency is read from the fitted curve at half-maximal effect. The essentials: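 Compound treatment began 5 h after plating HepG2 cells (600/well) with NanoLuc luciferase and prosubstrate. Plates stayed at 37 C for 40 h; luminescence was captured at six time points, 0 h through 40 h.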
The nature of assay [7]: A CellTox Green Cytotoxicity Assay to monitor cytotoxicity in HEK293 cells - 0 hour (AID 1224869). Also: nearly all actives have a fitted effect of over 50% in size. Also: potency is read from the fitted curve at half-maximal effect. The essentials: as §1
A short description of assay [8]: qHTS assay to identify small molecule antagonists of the estrogen related receptor (ERR) signaling pathway from Tox21 library (AID 1224848). Also: nearly all actives have a fitted effect of over 50% in size. Also: potency is read from the fitted curve at half-maximal effect. In short, it runs like this:
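Quantitative high-throughput format: ERR reporter cells (2,000/well) pre-incubated 6 h, treated 18 h at 37 C with compounds in DMSO alongside positive and negative controls, then read by ONE-Glo luminescence.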

Assay [9] can be described thus: qHTS assay to identify small molecule agonists of the estrogen related receptor (ERR) signaling pathway from Tox21 library (AID 1224849; calls by dose curve; also: nearly all actives have a fitted effect of over 15% in size). The note with it: ERR reporter cell line, ONE-Glo luciferase, 18 h. The essentials:
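Reporter cells (ERR, NTP source) treated with Tox21 10K compounds 18 h, 37 C. Readout: ONE-Glo luminescence, 30 min RT.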
% is scaled to controls: 0 for no effect and ±100 for the full control effect.

On to `Nc1ccc([N+](=O)[O-])cc1O`, for which, in assay [1], the outcome was inactive. Also, the Potency result in assay [2], in [3], in assay [4] and in [5] was “inactive” throughout.
With `C[C@](N)(Cc1ccc(O)c(O)c1)C(=O)O`, in [1], the compound was called inactive. Further, the Potency result in assay [6], in assay [3], in [7], in assay [4] and in assay [5] was “inactive” in each case.
Take `CC(=O)CC(c1ccccc1)c1c(O)c2ccccc2oc1=O` (centres undefined): in [1], the result was inactive. Further, the Potency result in [2], in assay [6], in assay [3], in assay [4] and in assay [5] was “inactive” each time.
On to `C1=CC2C3C=CC(C3)C2C1` (centres undefined), for which, in [1], the result was inactive. The Potency entry in [8], in assay [6], in assay [3] and in assay [4] was “inactive” in each case. Moreover, in assay [9] (at 92.4 µM (top of the series)), the activity change, positive = activation was -1.35% (inactive).
Take `CC(C)c1c(C(=O)Nc2ccccc2)c(-c2ccccc2)c(-c2ccc(F)cc2)n1CC[C@@H](O)C[C@@H](O)CC(=O)O`: the compound was called inactive in [1]. The Potency result in assay [3], in [7], in [4] and in assay [5] was “inactive” throughout.
Regarding `CCCCC(CC)C(=O)O` (centres undefined), the compound was classed as inactive in assay [1]. The Potency entry in [2], in assay [3], in assay [4] and in assay [5] was “inactive” each time.
For the compound `OC[C@H]1O[C@H](O[C@]2(CCl)O[C@H](CCl)[C@@H](O)[C@@H]2O)[C@H](O)[C@@H](O)[C@H]1Cl`, in assay [1], the compound was called inactive. In addition, the Potency entry in assay [2], in assay [3], in assay [4] and in assay [5] was “inactive” each time.
Consider `COc1ccc(C(Cl)=C(c2ccc(OC)cc2)c2ccc(OC)cc2)cc1`, for which the outcome in assay [1] was inactive. The Potency in assay [8] is 21.6 µM (active) and 27.3 µM (active) and 26.6 µM (active). The activity change, positive = activation in assay [9] (at 42.5 µM (top of the series)) is -32.5% (inactive); in [9] (at 92.4 µM (top of the series)), -45.8% (inactive) and -43.7% (inactive). In addition, the Potency entry in assay [3], in assay [7], in assay [4] and in assay [5] was “inactive” throughout.
Turning to `CCCC[P+](CCCC)(CCCC)CCCC`, the call in assay [1] was inactive. Further, the Potency in assay [3] is 19.4 µM (active) and 15.8 µM (active) and 3.89 µM (active). The Potency result in assay [4] and in assay [5] was “inactive” in each case.
Take `NC(CO)(CO)CO`: the compound was called inactive in [1]. In addition, the Potency result in assay [2], in [3], in [4] and in [5] was “inactive” in each case.
For the compound `Nc1ccc2c(c1)CN1C(=O)c3ccccc3C1=N2`, the activation in assay [1] is 0.64% [at 15.8 µM] (inactive). Besides, in assay [6], the activity change, negative = cytotoxicity was -3.47% [at 15.8 µM] (inactive). Besides, the Potency is 4.65 µM (active) in [3], 11.7 µM (active) in assay [7] and 10.4 µM (active) in [5]. Moreover, in assay [4], the activity change, negative = cytotoxic is 1.05% [at 15.8 µM] (inactive).
In the case of `CC(=O)CCC(=O)O`, the outcome in assay [1] was inactive. For the same compound, the Potency result in [2], in assay [3], in [4] and in [5] was “inactive” throughout.
On to `C/C=C/C=C/C(=O)O`, for which the compound was classed as inactive in assay [1]. In addition, the Potency entry in assay [6], in assay [3], in assay [7], in assay [4] and in assay [5] was “inactive” in each case.
For the compound `O=C(O)c1ccccc1`, the compound was classed as inactive in assay [1]. The Potency entry in assay [2], in assay [6], in assay [3], in [4] and in assay [5] was “inactive” throughout.
As for `CCOC(N)=O`, the compound was called inactive in [1]. Also, the Potency entry in assay [6], in assay [3], in [7], in assay [4] and in [5] was “inactive” in each case.
Turning to `O=c1[nH]cnc2c1ncn2[C@H]1CC[C@@H](CO)O1`, in assay [1], the compound was called inactive. For the same compound, the Potency result in [8], in [6], in [3], in [7], in assay [4] and in assay [5] was “inactive” throughout. Moreover, the activity change, positive = activation in assay [9] (at 42.5 µM (top of the series)) is 4.94% (inactive); in [9] (at 92.4 µM (top of the series)) it was 7.43% (inactive) and 1.63% (inactive).
For `CS(=O)(=O)OCCCCOS(C)(=O)=O`, in assay [1], the outcome was inactive. For the same compound, the Potency entry in assay [8], in [3], in assay [7], in [4] and in assay [5] was “inactive” each time. Further, the activity change, positive = activation in [9] (at 42.5 µM (top of the series)) was -0.0445% (inactive); in assay [9] (at 92.4 µM (top of the series)), -6.97% (inactive) and 6.13% (inactive).
Regarding `COc1ccc(CN(CCN(C)C)c2ccccn2)cc1`, the Potency result in assay [7] and in [5] was “inactive” each time.
With `NC(=O)n1c(O)c(C(=O)c2cccs2)c2cc(Cl)ccc21`, the Potency entry in assay [2], in assay [3], in [7], in assay [4] and in [5] was “inactive” each time.
As to `Nc1c2c(nc3ccccc13)CCCC2`, the Potency result in assay [2], in assay [6], in [3], in assay [7], in [4] and in assay [5] was “inactive” each time. For the same compound, the Potency in [8] is 61.1 µM (active) and 54.5 µM (active) and inactive. For the same compound, the activity change, positive = activation was -6.1% (inactive) in assay [9] (at 42.5 µM (top of the series)); -44% (inactive) and -30.5% (inactive) in assay [9] (at 92.4 µM (top of the series)).
`COc1ccc2cc(S(=O)(=O)N[C@H](CC(=O)N[C@H](Cc3ccc(CN4[C@H](C)CCC[C@@H]4C)cc3)C(=O)N(C)C(C)C)c3ccc4c(c3)OCO4)ccc2c1`: the Potency in [8] was 25.8 µM (active); in assay [6], 52 µM (active); in assay [3] it was 26.1 µM (active); in [4] it was 52 µM (active); in assay [5], 52 µM (active). Besides, the activity change, positive = activation in [9] (at 92.4 µM (top of the series)) is -76% (inactive).
On to `CN(C)C(=S)SC(=S)N(C)C`, for which the Potency in assay [8] is 886 nM (active) and 1.09 µM (active) and 1.19 µM (active); in assay [6] it was 1.74 µM (active) and 2.68 µM (active); in assay [3] it was 1.78 µM (active) and 1.55 µM (active) and 6.74 µM (active); in assay [4], 1.38 µM (active) and 3.01 µM (active); in [5] it was 1.59 µM (active) and 3.09 µM (active) and 3.79 µM (active). Moreover, the activity change, positive = activation in [9] (at 42.5 µM (top of the series)) was -68.6% (inactive); in assay [9] (at 92.4 µM (top of the series)), -79.6% (inactive) and -76.2% (inactive).
In the case of `O=C1OC2(c3ccccc31)c1cc(Br)c(O)c(Br)c1Oc1c2cc(Br)c(O)c1Br`, the Potency result in [3] and in assay [4] was “inactive” each time. The Potency was 11.1 µM (active) and 17.9 µM (active) and 23.9 µM (active) in [7]; 3.95 µM (active) and 11.3 µM (active) and 7.56 µM (active) in assay [5].
